# Laboratory results as given in PubChem BioAssay (NCATS).
# Records with an inconclusive call do not appear. Active and inactive are the calls of the source. Calls come from the whole dose curve; as a rule, active = well fitted cell-killing curve with a large enough effect; inconclusive = small, poorly fitted or top-dose-only effect; inactive = flat fitted curve, though single readings scatter.
# Experiment: qHTS of pediatric cancer cell lines to identify multiple opportunities for drug repurposing: Confirmatory screen for BT-12 cells (AID 1347112);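 note: viability read after 48 h of compound exposure; nearly all actives have a fitted effect of over 55% in size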
# Details: BT-12 rhabdoid tumor cells, viability; series mostly up to 45.9 µM; activity change, negative = cytotoxic: at the top concentration
# From the text: Drug repurposing or repositioning has been offered as a strategy for drug development in oncology programs. This approach has special potential for childhood cancers and other rare or orphan diseases, where the expected return on new drug development has been a disincentive to pharmaceuticals.
# In this project we exploit the poly-pharmacology of drugs to discover new indications via phenotypic screening of a panel of 19 well-characterized cell lines derived from solid tumors seen in children and adolescents. The goal is to identify approved drugs with previously unrecognized anticancer properties that has the potential to reveal new mechanisms and biological processes involved in carcinogenesis or drug resistance. We employed a titration-based paradigm (quantitative high-throughput screening or qHTS), where all compounds were tested at multiple concentrations for their effect on cell viability. Concentration-response curves (CRCs) were derived directly from the primary screen, and both potency and efficacy values were used to identify compounds with robust bioactivity profiles. We screened the NIH Chemical Genomics Center (NCGC) Pharmaceutical Collection (NPC) and Mechanism Interrogation Plate (MIPE) small molecule collections of approved and investigational compounds against these cell lines; and measured metabolically active cells after 48 hours of compound treatment as a proxy for cell viability.
# Assay Submitter: Nathalia J. Martinez, National Center for Advancing Translational Sciences, National Institutes of Health, Rockville, MD, USA; email: natalia.martinez@nih.gov
# [1] Shen, M et al. Quantitative high-throughput phenotypic screening of pediatric cancer cell lines identifies multiple opportunities for drug repurposing. Oncotarget 2017 Dec 19;9(4):4758-4772. PMID 29435139.
# The cells were obtained from University of North Carolina (UNC), Pediatric Preclinical Testing Program (PPT), and Coriell Institute (CI).
# qHTS cell viability assay:
# Cells were assayed in growth media at a density of 500-1,000 cells/well. Five microliters of cells were dispensed into 1,536-well, white, solid-bottom, TC-treated plates (Greiner Bio One) using a multidrop dispenser and incubated at 37 degrees C, 5% CO2, under a humidified atmosphere for 5 hours. Twenty-three nanoliters of compounds and controls (neutral control DMSO or positive control bortezomib at final concentration of 2.3 µM) were subsequently transferred by Kalypsys pintool. For primary screens, the MIPE collection was tested at 11-point dilutions (final concentrations range from 0.78 nM to 46 µM) and the NPC collection at 8-point dilutions (final concentrations range from 0.59 nM to 46 µM). Compounds tested in follow-up screens were assayed at 11-point dilutions. Cells were incubated for 48 hours, followed by addition of 3 µL of CellTiter-Glo (Promega). After a 15 min incubation at room temperature, samples were analyzed for luminescence intensity using a ViewLux High-throughput CCD imager equipped with clear filters.
# % is set by controls: 0 for no effect and ±100 for the full control effect; potency is the fitted concentration of half-maximal effect.
Structure (SMILES),Potency,"activity change, negative = cytotoxic"
COc1cc(NCc2ccc3nc(N)nc(N)c3c2C)cc(OC)c1OC,3.29 µM (active),
CCOC(=O)[C@H](CCc1ccccc1)N[C@H]1CS[C@H](c2cccs2)CN(CC(=O)O)C1=O,,-9.87% (inactive)
CCCCOc1ccc(CC(=O)NO)cc1,,-2.71% (inactive)
CNCC[C@H](Oc1cccc2ccccc12)c1cccs1,,-3.89% (inactive)
C[C@@H]1C[C@H]2[C@@H]3CCC4=CC(=O)C=C[C@]4(C)[C@@]3(Cl)[C@@H](O)C[C@]2(C)[C@@]1(OC(=O)c1ccco1)C(=O)CCl,5.85 µM (active),
CS(=O)(=O)c1ccc([C@@H](O)[C@@H](CO)NC(=O)C(Cl)Cl)cc1,,-17.4% (inactive)
CCC(=O)O[C@]1(C(=O)CCl)[C@@H](C)C[C@H]2[C@@H]3CCC4=CC(=O)C=C[C@]4(C)[C@@]3(F)[C@@H](O)C[C@@]21C,,-7.45% (inactive)
Nc1[nH]c(=O)ncc1F,,1.16% (inactive)
COc1ccc(-c2ccc3cc(C(=O)O)ccc3c2)cc1C12CC3CC(CC(C3)C1)C2,,-4.09% (inactive)
O=NN(CCCl)C(=O)NC1CCCCC1,,15.5% (inactive)
CNS(=O)(=O)CCc1ccc2[nH]cc(C3CCN(C)CC3)c2c1,,-3.72% (inactive)
CC(C)NCC(O)c1ccc(NS(C)(=O)=O)cc1 (stereo unspecified),,6.5% (inactive)
CC(C)(C)C(=O)OCOP(=O)(COCCn1cnc2c(N)ncnc21)OCOC(=O)C(C)(C)C,16.5 µM (active),
COc1cc([C@@H]2c3cc4c(cc3[C@H](O)[C@H]3COC(=O)[C@H]23)OCO4)cc(OC)c1OC,0.0522 µM (active),
CC(C)C[C@H](NC(=O)[C@H](CCc1ccccc1)NC(=O)CN1CCOCC1)C(=O)N[C@@H](Cc1ccccc1)C(=O)N[C@@H](CC(C)C)C(=O)[C@@]1(C)CO1,0.165 µM (active),
COC(=O)Nc1nc2ccc(C(=O)c3ccccc3)cc2[nH]1,4.14 µM (active),

Structure (SMILES),Potency,"activity change, negative = cytotoxic"
CCOC(=O)c1ccc(C#Cc2ccc3c(c2)C(C)(C)CCS3)nc1,,11.9% (inactive)
C[C@@H](CN1CC(=O)NC(=O)C1)N1CC(=O)NC(=O)C1,,-4.66% (inactive)
CO[C@@]12[C@H](COC(N)=O)C3=C(C(=O)C(C)=C(N)C3=O)N1C[C@@H]1N[C@@H]12,16.5 µM (active),
COc1ccc(C(=O)CC(=O)c2ccc(C(C)(C)C)cc2)cc1,,-7.35% (inactive)
S=P(N1CC1)(N1CC1)N1CC1,,-3.01% (inactive)
CCC(=O)O[C@]1(C(=O)SCF)[C@H](C)C[C@H]2[C@@H]3C[C@H](F)C4=CC(=O)C=C[C@]4(C)[C@@]3(F)[C@@H](O)C[C@@]21C,,-11.2% (inactive)
Cn1nnc2c(C(N)=O)ncn2c1=O,,-3.48% (inactive)
COc1cc2c(Nc3ccc(Br)cc3F)ncnc2cc1OCC1CCN(C)CC1,,-3.22% (inactive)
CC(C)(C#N)c1cc(Cn2cncn2)cc(C(C)(C)C#N)c1,,14.5% (inactive)
N=C(N)c1ccc(OCCCCCOc2ccc(C(=N)N)cc2)cc1,3.29 µM (active),
CN(C)c1ccc(C(=C2C=CC(=[N+](C)C)C=C2)c2ccc(N(C)C)cc2)cc1,2.33 µM (active),
CNNCc1ccc(C(=O)NC(C)C)cc1,,-9.79% (inactive)
Nc1nc(N)nc(-c2cc(Cl)ccc2Cl)n1,,-3.54% (inactive)
CC1CC2C3CCC4=CC(=O)C=C[C@]4(C)[C@@]3(F)[C@@H](O)C[C@]2(C)[C@@]1(O)C(=O)CO (stereo partly specified),,-11.7% (inactive)
Nc1nc(N)c2nc(CNc3ccc(C(=O)NC(CCC(=O)O)C(=O)O)cc3)cnc2n1 (stereo unspecified),0.928 µM (active),
